# In PubChem BioAssay (EPA / NIEHS):
# Inconclusive results are not listed. Active and inactive are the calls of the source. Rule for the calls, unless noted: active = hit-call score of the fitted dose curve at least 0.9, where 1 is the maximum; inconclusive = response in the unintended direction; inactive = score below 0.9.
# Tests used:
# [1] = target: Glutamate receptor ionotropic, kainate 1 (Rattus norvegicus) (UniProt P22756); assay: NVS_IC_rKAR: NovaScreen (NVS) Ion Channel Assay for rat Kainic Acid Receptors (KAR) (AID 2283334; active = hit-call score of the fitted dose curve at least 0.9, where 1 is the maximum; inactive = score below 0.9)
# Method in brief: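 Rat forebrain membrane preparation incubated 1 h with radioligand and test chemical; bound signal read by filtration and scintillation. Single-concentration screen at 25 uM, then concentration series to 50 uM maximum.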
# [2] = NVS_IC_rCaBTZCHL: NovaScreen (NVS) Ion Channel Assay for Calcium Channel, Type L, Benzothiazepine Site (CaBTZCHL) (AID 2283337)
# Method in brief: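 Benzothiazepine-site binding was assessed in a tissue-derived, cell-free rat cortical membrane system. After 1.5 h exposure, radioactivity retained on filters was quantified by scintillation; positive and negative controls accompanied every plate.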
# [3] = target: Estrogen receptor (Homo sapiens) (UniProt P03372); assay: OT_ER_ERaERa_1440: Odyssey Thera (OT) 24-hour HEK293T Protein-Complementation Assay for Estrogen Receptor-alpha/-alpha Homodimer (AID 2283349);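 note: hits raise fluorescence above DMSO for agonists and antagonists alike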
# Method in brief: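 HEK293T, stable ERα LBD (aa 310-547) homodimer PCA; 24 h compound exposure; mean fluorescence intensity (nuclear for agonists, nuclear plus cytoplasmic for antagonists) vs vehicle; positive fitting direction, DMSO baseline.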
# [4] = target: Estrogen receptor (Homo sapiens) (UniProt P03372); assay: OT_ER_ERaERa_0480: Odyssey Thera (OT) 8-hour HEK293T Protein-Complementation Assay for Estrogen Receptor-alpha/-alpha Homodimer (AID 2283351);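 note: rise in fluorescence from reassembled reporter fragments on ERα LBD homodimer in nucleus or whole cell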
# Method in brief: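 Measures ERα LBD (aa 310-547) homodimer complementation in stably transfected HEK293T at 8 h post-dose, with fluorescence intensity quantified on a laser scanning cytometer relative to DMSO controls.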
# [5] = target: human Peripheral-type Benzodiazepine Receptor (PBR), TSPO (gene 706) (UniProt P30536); assay: NVS_MP_hPBR: NovaScreen (NVS) Membrane Protein Assay for human Peripheral-type Benzodiazepine Receptor (PBR) (AID 2283331);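 note: hits reduce radioligand binding relative to DMSO baseline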
# Method in brief: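 Cell-free binding to human colonic membrane preparations measured by filter-based scintillation counting after 1 h. Compounds first run at 25 uM in duplicate, then concentration series for actives; signal loss against DMSO baseline.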
# [6] = target: rat Peripheral-type Benzodiazepine Receptor (PBR), Tspo (gene 24230) (UniProt P16257); assay: NVS_MP_rPBR: NovaScreen (NVS) Membrane Protein Assay for rat Peripheral-type Benzodiazepine Receptor (PBR) (AID 2283335)
# Method in brief: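 Single-concentration duplicate screening at 25 uM preceded concentration-series retesting of actives. Binding of a specific radioligand to rat kidney membrane PBR was read by filtration radiodetection after 1 h, with plate-wise positive and negative controls.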
# [7] = target: Small conductance calcium-activated potassium channel protein 1 (Rattus norvegicus) (UniProt P70606); assay: NVS_IC_rKCaCh: NovaScreen (NVS) Ion Channel Assay for rat Potassium Channel, Ca2+ Act., VI (KCaCh) (AID 2283336)
# Method in brief: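 Filter-based scintillation counting of radioligand bound to rat forebrain membrane preparations, measured 1 h after compound addition. Primary screen used 25 uM in duplicate, with concentration-response follow-up; signal decrease relative to DMSO marks activity.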
# [8] = target: rat Glutamate, MK-801 Agonist Site (GluNMDA_MK801), Grin1 (gene 24408) (UniProt P35439); assay: NVS_LGIC_rGluNMDA_MK801_Agonist: NovaScreen (NVS) Ligand-Gated Ion Channel Assay for rat Glutamate, MK-801 Agonist Site (GluNMDA_MK801) (AID 2283340)
# Method in brief: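 Rat forebrain membrane preparation; MK-801-site radioligand binding read by filtration and scintillation after 1.5 h. Single-point 25 uM duplicate screen, followed by singleton concentration series to 50 uM max; DMSO baseline.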
# [9] = target: bovine Estrogen Receptor (ER), ESR1 (gene 407238) (UniProt P49884); assay: NVS_NR_bER: NovaScreen (NVS) Nuclear Receptor Binding Assay for bovine Estrogen Receptor (ER) (AID 2283345);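 note: actives lower the bound radioligand count which means they displace the ER ligand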
# Method in brief: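 Scintillation counting of displaced radioligand gave the readout; bovine uterine membrane extract supplied the receptor. Measured 18 h post-dose, normalized to DMSO baseline. Single 25 uM duplicate screen preceded concentration-response follow-up.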
# [10] = target: Estrogen receptor (Homo sapiens) + Estrogen receptor beta (Homo sapiens) (UniProt P03372+Q92731); assay: OT_ER_ERaERb_0480: Odyssey Thera (OT) 8-hour HEK293T Protein-Complementation Assay for Estrogen Receptor-alpha/-beta Heterodimer (AID 2283352)
# Method in brief: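 HEK293T protein-fragment complementation assay of ER-alpha/ER-beta LBD heterodimerisation, read 8 h after dosing. Mean nuclear/cytoplasmic fluorescence intensity measured by laser scanning cytometry; gain of signal fitted relative to DMSO.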
# [11] = tested on: guinea pig Histamine Receptor (H2), gene 100729734; assay: NVS_GPCR_gH2: NovaScreen (NVS) G Protein-Coupled Receptor Assay for guinea pig Histamine Receptor (H2) (AID 2283342)
# Method in brief: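 Guinea pig striatal membrane preparation with specific radioligand; bound counts measured by filtration and scintillation 1 h post-dosing, DMSO as baseline. Chemicals passing a 25 uM duplicate screen were titrated to a 50 uM maximum.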
# [12] = target: human Constitutive Androstane Receptor (CAR), NR1I3 (gene 9970) (UniProt Q14994); assay: NVS_NR_hCAR_Antagonist: NovaScreen (NVS) Nuclear Receptor Binding Assay for human Constitutive Androstane Receptor Antagonism (CAR) (AID 2283344)
# Method in brief: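 Single 25 uM duplicate primary screen, with concentration-series follow-up on actives. Cell-free binding format run in antagonist mode, TR-FRET signal taken 1 h post-dose; activity is signal loss relative to DMSO.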
# [13] = target: Bile acid receptor (Homo sapiens) (UniProt Q96RI1); assay: NVS_NR_hFXR_Antagonist: NovaScreen (NVS) Nuclear Receptor Binding Assay for human Farnesoid X Receptor Antagonism (FXR) (AID 2283350)
# Method in brief: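 Antagonist-format time-resolved FRET binding assay with extracted human receptor protein, read 1 hour after compound addition. Compounds first screened at 25 uM in duplicate, then actives tested in concentration series, with loss of signal relative to DMSO.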
# [14] = target: Androgen Receptor/SRC-1 Co-activator, AR (gene 367) (UniProt P10275); assay: OT_AR_ARSRC1_0480: Odyssey Thera (OT) 8-hour HEK293T Protein-Complementation Assay for Androgen Receptor/SRC-1 Co-activator (AID 2283354);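 note: hits raise the complementation signal above DMSO so AC50 marks enhancers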
# Method in brief: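 Reconstituted split-Venus YFP signal from AR–SRC-1 interaction, read by imaging 8 h post-dose in stable HEK293T lines. The 488 nm nucleus-to-cytoplasm ratio (≥400 cells/image) was fitted upward against DMSO.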
# [15] = target: rat Glycine Receptor, Strychnine-sensitive (GlyRStrySens), Glra1 (gene 25674) (UniProt P07727); assay: NVS_LGIC_rGlyRStrySens: NovaScreen (NVS) Ligand-Gated Ion Channel Assay for rat Glycine Receptor, Strychnine-sensitive (GlyRStrySens) (AID 2283341)
# Method in brief: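 Radioligand displacement on rat spinal cord membranes, 1 hr, filter scintillation read-out. Single-concentration duplicate screen at 25 uM; chemicals meeting threshold (e.g., 30% inhibition) rerun in concentration-response up to 50 uM. Loss of binding fitted versus DMSO.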
# [16] = tested on: NCBI gene 100848466; assay: NVS_NR_bPR: NovaScreen (NVS) Nuclear Receptor Binding Assay for bovine Progextron Receptor (PR) (AID 2283343)
# Method in brief: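 Competitive radioligand binding with membranes from bovine uterus, scintillation read-out at 18 h post-dose. Compounds first tested in duplicate at 25 uM, then actives in concentration series; loss-of-signal relative to DMSO.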
# Sequence of Estrogen receptor (Homo sapiens) + Estrogen receptor beta (Homo sapiens) (P03372 whole entry, looked up, the tested form may be a part): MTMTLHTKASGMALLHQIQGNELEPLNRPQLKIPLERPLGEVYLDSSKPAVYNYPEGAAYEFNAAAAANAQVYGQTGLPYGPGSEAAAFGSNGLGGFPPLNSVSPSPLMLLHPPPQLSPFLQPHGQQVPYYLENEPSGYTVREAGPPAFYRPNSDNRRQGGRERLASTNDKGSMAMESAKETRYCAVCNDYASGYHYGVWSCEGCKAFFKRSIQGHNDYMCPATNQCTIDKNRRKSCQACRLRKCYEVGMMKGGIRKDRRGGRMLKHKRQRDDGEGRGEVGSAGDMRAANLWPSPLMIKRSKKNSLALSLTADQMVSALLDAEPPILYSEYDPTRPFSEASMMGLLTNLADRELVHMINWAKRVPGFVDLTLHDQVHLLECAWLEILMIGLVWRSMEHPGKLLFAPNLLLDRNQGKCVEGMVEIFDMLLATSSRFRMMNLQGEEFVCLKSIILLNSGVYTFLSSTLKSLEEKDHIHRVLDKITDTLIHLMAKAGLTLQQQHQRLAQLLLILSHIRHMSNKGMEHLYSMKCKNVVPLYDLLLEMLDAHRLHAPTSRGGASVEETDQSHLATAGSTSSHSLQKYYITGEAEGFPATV
# Sequence of Estrogen receptor (Homo sapiens) + Estrogen receptor beta (Homo sapiens) (Q92731 whole entry, looked up, the tested form may be a part): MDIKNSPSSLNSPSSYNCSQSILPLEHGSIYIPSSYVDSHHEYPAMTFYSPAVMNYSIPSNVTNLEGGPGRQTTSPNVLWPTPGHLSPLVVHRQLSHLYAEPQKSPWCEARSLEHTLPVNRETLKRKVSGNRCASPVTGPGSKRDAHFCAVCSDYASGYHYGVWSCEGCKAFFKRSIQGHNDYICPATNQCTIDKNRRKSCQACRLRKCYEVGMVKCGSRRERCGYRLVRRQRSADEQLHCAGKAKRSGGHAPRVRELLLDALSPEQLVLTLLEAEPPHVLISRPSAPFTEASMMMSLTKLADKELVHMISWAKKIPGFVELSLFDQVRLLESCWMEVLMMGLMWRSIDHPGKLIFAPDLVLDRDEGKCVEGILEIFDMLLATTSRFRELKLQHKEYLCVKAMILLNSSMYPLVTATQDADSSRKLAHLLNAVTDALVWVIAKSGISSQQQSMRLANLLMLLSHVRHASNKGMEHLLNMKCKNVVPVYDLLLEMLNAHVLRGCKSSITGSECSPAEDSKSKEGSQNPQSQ
# Sequence of Estrogen receptor (Homo sapiens) (P03372 whole entry, looked up, the tested form may be a part): as the sequence (P03372 whole entry, looked up, the tested form may be a part) above
# Sequence of rat Peripheral-type Benzodiazepine Receptor (PBR), Tspo (gene 24230) (P16257 whole entry, looked up): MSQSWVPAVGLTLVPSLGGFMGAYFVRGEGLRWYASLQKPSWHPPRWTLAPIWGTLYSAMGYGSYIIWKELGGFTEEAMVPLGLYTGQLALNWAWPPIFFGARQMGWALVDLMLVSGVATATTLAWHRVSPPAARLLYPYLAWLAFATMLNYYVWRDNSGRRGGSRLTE
# Sequence of Androgen Receptor/SRC-1 Co-activator, AR (gene 367) (P10275 whole entry, looked up): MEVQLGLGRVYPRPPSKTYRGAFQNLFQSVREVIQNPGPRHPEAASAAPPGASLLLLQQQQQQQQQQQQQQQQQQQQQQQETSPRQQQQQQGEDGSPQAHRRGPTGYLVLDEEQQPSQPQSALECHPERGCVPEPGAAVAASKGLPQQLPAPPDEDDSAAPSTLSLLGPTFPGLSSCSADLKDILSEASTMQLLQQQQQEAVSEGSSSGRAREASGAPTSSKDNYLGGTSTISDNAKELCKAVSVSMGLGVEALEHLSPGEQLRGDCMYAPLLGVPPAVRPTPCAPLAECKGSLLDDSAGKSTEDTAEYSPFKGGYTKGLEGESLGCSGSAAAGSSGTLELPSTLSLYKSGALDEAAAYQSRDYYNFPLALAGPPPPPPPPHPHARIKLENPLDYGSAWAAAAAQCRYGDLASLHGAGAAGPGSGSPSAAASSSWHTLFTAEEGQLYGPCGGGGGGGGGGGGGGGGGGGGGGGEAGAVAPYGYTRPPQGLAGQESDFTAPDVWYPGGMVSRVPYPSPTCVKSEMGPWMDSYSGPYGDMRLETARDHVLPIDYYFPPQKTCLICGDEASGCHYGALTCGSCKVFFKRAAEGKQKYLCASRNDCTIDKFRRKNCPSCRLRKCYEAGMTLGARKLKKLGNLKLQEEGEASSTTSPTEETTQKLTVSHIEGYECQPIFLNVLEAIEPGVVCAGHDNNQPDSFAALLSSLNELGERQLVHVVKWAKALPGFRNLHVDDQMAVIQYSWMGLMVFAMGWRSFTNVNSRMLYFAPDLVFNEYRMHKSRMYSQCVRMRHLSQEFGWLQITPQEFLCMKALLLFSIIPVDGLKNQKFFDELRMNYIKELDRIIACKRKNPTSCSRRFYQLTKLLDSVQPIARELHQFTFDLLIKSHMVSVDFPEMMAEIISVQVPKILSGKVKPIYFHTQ
# Sequence of human Peripheral-type Benzodiazepine Receptor (PBR), TSPO (gene 706) (P30536 whole entry, looked up): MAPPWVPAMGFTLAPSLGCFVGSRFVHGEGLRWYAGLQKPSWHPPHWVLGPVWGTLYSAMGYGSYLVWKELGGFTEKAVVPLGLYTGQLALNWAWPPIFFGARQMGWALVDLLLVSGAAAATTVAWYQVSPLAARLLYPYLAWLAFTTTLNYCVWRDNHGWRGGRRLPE
# Sequence of bovine Estrogen Receptor (ER), ESR1 (gene 407238) (P49884 whole entry, looked up): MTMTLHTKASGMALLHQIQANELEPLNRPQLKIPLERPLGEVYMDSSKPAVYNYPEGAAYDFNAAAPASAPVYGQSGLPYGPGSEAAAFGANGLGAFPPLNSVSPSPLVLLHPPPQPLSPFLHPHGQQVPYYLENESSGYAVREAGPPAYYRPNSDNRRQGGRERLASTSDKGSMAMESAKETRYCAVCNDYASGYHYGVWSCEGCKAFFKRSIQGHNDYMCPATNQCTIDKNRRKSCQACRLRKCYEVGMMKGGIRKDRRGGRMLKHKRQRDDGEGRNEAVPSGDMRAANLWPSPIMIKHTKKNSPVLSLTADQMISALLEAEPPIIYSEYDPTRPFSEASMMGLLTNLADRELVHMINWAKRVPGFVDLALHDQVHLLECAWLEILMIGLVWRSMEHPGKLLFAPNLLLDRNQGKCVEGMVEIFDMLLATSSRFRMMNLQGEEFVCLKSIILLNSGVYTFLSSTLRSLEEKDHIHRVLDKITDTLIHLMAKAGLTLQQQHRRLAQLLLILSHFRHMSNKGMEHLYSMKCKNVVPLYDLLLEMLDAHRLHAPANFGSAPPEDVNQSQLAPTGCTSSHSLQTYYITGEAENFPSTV
# Sequence of Small conductance calcium-activated potassium channel protein 1 (Rattus norvegicus) (P70606 whole entry, looked up): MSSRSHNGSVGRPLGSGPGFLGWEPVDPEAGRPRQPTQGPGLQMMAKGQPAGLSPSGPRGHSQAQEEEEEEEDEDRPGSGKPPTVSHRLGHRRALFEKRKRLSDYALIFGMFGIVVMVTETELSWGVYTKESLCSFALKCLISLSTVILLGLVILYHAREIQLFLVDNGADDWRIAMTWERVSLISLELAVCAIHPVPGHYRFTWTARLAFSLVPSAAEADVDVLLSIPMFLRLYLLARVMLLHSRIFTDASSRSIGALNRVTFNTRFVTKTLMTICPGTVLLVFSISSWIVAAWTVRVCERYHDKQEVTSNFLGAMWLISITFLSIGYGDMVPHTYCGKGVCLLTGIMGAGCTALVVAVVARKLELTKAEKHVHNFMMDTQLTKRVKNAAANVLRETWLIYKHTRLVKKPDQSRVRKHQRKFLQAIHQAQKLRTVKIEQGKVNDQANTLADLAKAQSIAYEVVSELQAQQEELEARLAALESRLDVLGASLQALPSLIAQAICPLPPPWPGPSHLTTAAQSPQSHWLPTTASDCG
# Sequence of Bile acid receptor (Homo sapiens) (Q96RI1 whole entry, looked up): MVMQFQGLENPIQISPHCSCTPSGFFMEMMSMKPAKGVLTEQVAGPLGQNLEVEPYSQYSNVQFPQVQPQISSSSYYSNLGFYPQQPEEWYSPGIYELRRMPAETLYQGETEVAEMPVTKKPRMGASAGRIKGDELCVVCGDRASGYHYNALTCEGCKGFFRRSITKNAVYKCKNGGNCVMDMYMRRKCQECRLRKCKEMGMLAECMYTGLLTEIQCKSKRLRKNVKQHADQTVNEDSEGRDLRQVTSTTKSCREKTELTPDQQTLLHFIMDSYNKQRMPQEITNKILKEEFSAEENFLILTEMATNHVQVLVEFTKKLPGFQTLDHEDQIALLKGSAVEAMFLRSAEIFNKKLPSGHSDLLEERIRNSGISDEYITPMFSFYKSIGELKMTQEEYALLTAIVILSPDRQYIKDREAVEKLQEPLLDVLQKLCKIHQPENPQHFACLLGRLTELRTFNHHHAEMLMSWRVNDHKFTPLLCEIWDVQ
# Sequence of human Constitutive Androstane Receptor (CAR), NR1I3 (gene 9970) (Q14994 whole entry, looked up): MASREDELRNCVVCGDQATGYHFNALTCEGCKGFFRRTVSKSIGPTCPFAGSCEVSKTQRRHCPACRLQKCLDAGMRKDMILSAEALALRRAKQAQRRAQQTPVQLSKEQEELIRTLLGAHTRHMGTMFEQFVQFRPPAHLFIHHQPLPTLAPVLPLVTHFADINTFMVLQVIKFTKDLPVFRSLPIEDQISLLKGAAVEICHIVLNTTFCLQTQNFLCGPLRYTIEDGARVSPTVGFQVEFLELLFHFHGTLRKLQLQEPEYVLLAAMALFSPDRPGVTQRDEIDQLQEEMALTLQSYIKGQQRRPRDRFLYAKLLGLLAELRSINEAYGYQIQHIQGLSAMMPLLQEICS
smiles,measurement,setting,value
COc1cc(S(=O)(=O)O)c(C)cc1N=Nc1c(O)ccc2cc(S(=O)(=O)O)ccc12,outcome,[1],inactive
same,outcome,[2],inactive
same,outcome,[3],inactive
same,outcome,[4],inactive
CC=Cc1ccc(O)c(OC)c1,AC50,[5],17.2 µM (active)
same,AC50,[6],3.55 µM (active)
same,outcome,[7],inactive
same,AC50,[3],73.5 µM (active)
same,AC50,[4],57.6 µM (active)
Nc1ccc(S(=O)(=O)c2ccc(N)cc2)cc1,AC50,[6],3.28 µM (active)
same,outcome,[3],inactive
same,outcome,[4],inactive
CC(C)c1ccc(C(=O)N=C(N)N)cc1S(C)(=O)=O,AC50,[5],12.3 µM (active)
same,outcome,[6],inactive
same,outcome,[8],inactive
same,outcome,[9],inactive
same,outcome,[3],inactive
same,outcome,[10],inactive
Cc1nc(-c2ccc3c(c2)CCN(CCC2CCC(NC(=O)/C=C/c4ccc(F)cc4)CC2)CC3)no1 (centres undefined),outcome,[2],inactive
same,AC50,[11],0.216 µM (active)
same,outcome,[12],inactive
same,outcome,[9],inactive
same,outcome,[3],inactive
same,outcome,[13],inactive
same,outcome,[4],inactive
same,outcome,[10],inactive
same,outcome,[14],inactive
Cc1ccc(C)c(O)c1C,outcome,[15],inactive
O=[N+]([O-])C(CO)(CO)CO,outcome,[16],inactive
Cc1ccc(N(C)C)cc1,outcome,[3],inactive
same,outcome,[4],inactive
same,outcome,[14],inactive
CC(=O)Oc1ccccc1C(=O)O,outcome,[3],inactive
same,outcome,[4],inactive
same,outcome,[10],inactive
same,outcome,[14],inactive
O=c1c(O)c(-c2ccc(O)c(O)c2)oc2cc(O)cc(O)c12,outcome,[3],inactive
same,outcome,[4],inactive
same,AC50,[10],13.4 µM (active)
Cc1ccccc1Cl,outcome,[3],inactive
same,outcome,[4],inactive
same,outcome,[14],inactive
Cc1nc(C)nc(N2C[C@@H](C)N(c3ccnc([C@@H](C)O)n3)[C@@H](C)C2)n1,outcome,[4],inactive
COCCOC[C@H](CC1(C(=O)NC2CCC(C(=O)O)CC2)CCCC1)C(=O)Oc1ccc2c(c1)CCC2 (some centres undefined),outcome,[3],inactive
same,outcome,[4],inactive
same,outcome,[14],inactive
CCCCOC(=O)CCCCCCCCC(=O)OCCCC,outcome,[3],inactive
same,outcome,[4],inactive
same,outcome,[10],inactive
C[Si]1(C)O[Si](C)(C)O[Si](C)(C)O[Si](C)(C)O1,outcome,[3],inactive
same,outcome,[4],inactive
same,outcome,[10],inactive
Cc1ccc2ncccc2c1,outcome,[3],inactive
same,outcome,[4],inactive
Cc1cccc(C)c1O,outcome,[3],inactive
same,outcome,[4],inactive
same,outcome,[10],inactive
same,outcome,[14],inactive
O=C(O)CCCCC(=O)O,outcome,[3],inactive
same,outcome,[4],inactive
same,outcome,[10],inactive
CCOC(=O)C(C)(C)Oc1ccc(Cl)cc1,outcome,[3],inactive
same,outcome,[4],inactive
same,outcome,[10],inactive
Cc1c(C(=O)O)c(O)cc2c1C(=O)c1c(O)c([C@@H]3O[C@H](CO)[C@@H](O)[C@H](O)[C@H]3O)c(O)c(O)c1C2=O,outcome,[3],inactive
same,outcome,[4],inactive
same,outcome,[10],inactive
CNC(=O)[C@H]1O[C@@H](n2cnc3c(NCc4cc(Cl)ccc4OCc4cc(C)no4)ncnc32)[C@H](O)[C@@H]1N,AC50,[3],11.9 µM (active)
same,outcome,[4],inactive
same,outcome,[10],inactive
same,outcome,[14],inactive
CCCCCCOCCO,outcome,[3],inactive
same,outcome,[4],inactive
same,outcome,[10],inactive
NCCO,outcome,[3],inactive
same,outcome,[4],inactive
C1CCC(SSC2CCCCC2)CC1,outcome,[3],inactive
same,outcome,[4],inactive
same,AC50,[10],50 µM (active)
NCC1(Cc2noc(=O)[nH]2)CCCCC1,outcome,[3],inactive
same,outcome,[4],inactive
same,outcome,[10],inactive
CCCCCCCCCCCCCO,outcome,[3],inactive
same,outcome,[4],inactive
same,outcome,[10],inactive
CC1=C(/C=C/C(C)=C/C=C/C(C)=C/CO)C(C)(C)CCC1,outcome,[3],inactive
same,outcome,[4],inactive
same,outcome,[10],inactive
COCCOCCOC,outcome,[3],inactive
same,outcome,[10],inactive
CCCCCCCCCCO,outcome,[3],inactive
same,outcome,[4],inactive
same,outcome,[10],inactive
CN1CCCC1=O,outcome,[3],inactive
same,outcome,[10],inactive
CCOC(=O)CCC(=O)OCC,outcome,[3],inactive
same,outcome,[4],inactive
same,outcome,[10],inactive
Cc1ccc(C)c(C)c1,outcome,[3],inactive
same,outcome,[4],inactive
same,outcome,[10],inactive
same,outcome,[14],inactive
O=c1[nH]cc(F)c(=O)[nH]1,outcome,[3],inactive
same,outcome,[4],inactive
same,outcome,[10],inactive
COc1ccc(C)cc1N,outcome,[3],inactive
same,outcome,[4],inactive
same,outcome,[14],inactive
CCCCCC(=O)O,outcome,[3],inactive
same,outcome,[4],inactive
same,outcome,[10],inactive
Cc1cc(NC(=O)C(=O)O)cc(C)c1Oc1ccc(O)c2c1CCC2,outcome,[3],inactive
same,outcome,[4],inactive
same,outcome,[14],inactive
